# Compounds without any hit were thinned out: in the full panel of roughly 79,000, 15% have a hit. Values without a mark were called inactive. Activity calls are given as the source filed them. No stated cut-off is given here; in the data, active means growth inhibition above about 70%; inactive means the rest.
# Legend:
# [1] = NCI Yeast Anticancer Drug Screen. Data for the rad52 strain (AID 147);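 further: 0% = growth of vehicle-treated control cultures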; conditions: S. cerevisiae rad52 mutant growth inhibition, active compounds read high
# Outline: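 Read-out: growth inhibition versus vehicle-treated controls. Cells were a DNA repair-deficient yeast strain treated with compounds.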
# [2] = NCI Yeast Anticancer Drug Screen. Data for the wt1 strain (AID 149);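 further: 0% = growth of vehicle-treated wt1 cultures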; conditions: S. cerevisiae wt1 strain (SPY 50644) growth inhibition, active compounds read high
# Outline: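 Compounds are added to wt1 yeast cultures. Growth is then measured. Inhibition is expressed relative to vehicle-treated controls.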
# [3] = NCI Yeast Anticancer Drug Screen. Data for the rad50EPP+ strain (AID 151);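 further: 0% = growth of vehicle-treated control cultures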; conditions: S. cerevisiae rad50 mutant strain, active compounds read high
# Outline: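 Growth inhibition read against vehicle controls in rad50EPP+ yeast, a strain altered in DNA damage repair, after compound exposure.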
# [4] = NCI Yeast Anticancer Drug Screen. Data for the mgt1 strain (AID 153); conditions: S. cerevisiae mgt1 mutant growth inhibition, active compounds read high
# Outline: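 mgt1 yeast grown with test compound; read-out is growth inhibition versus vehicle-treated cultures.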
# [5] = NCI Yeast Anticancer Drug Screen. Data for the rad50 strain (AID 155);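 further: 0% = growth of vehicle-only cultures of the same strain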; conditions: S. cerevisiae rad50 strain growth inhibition, active compounds read high
# Outline: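 Inhibition values express reduced yeast growth in compound-treated cultures relative to vehicle-treated controls.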
# [6] = NCI Yeast Anticancer Drug Screen. Data for the mec2-1 strain (AID 157); conditions: S. cerevisiae mec2-1 strain, active compounds read high
# Outline: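 Yeast mec2-1 mutant treated with compound. Readout: growth inhibition vs vehicle controls.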
# [7] = NCI Yeast Anticancer Drug Screen. Data for the rad14 strain (AID 159);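 further: 0% = growth of vehicle-treated control cultures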; conditions: S. cerevisiae rad14 strain growth inhibition, active compounds read high
# Outline: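 A mutant yeast strain defective in DNA damage repair is treated with compound; inhibition of its growth is scored against untreated, vehicle-exposed cultures.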
# [8] = NCI Yeast Anticancer Drug Screen. Data for the sgs1 mgt1 strain (AID 161);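 further: 0% = growth of cultures given vehicle only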; conditions: S. cerevisiae sgs1 mgt1 strain, active compounds read high
# Outline: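 Mutant yeast exposed to compound; growth scored against vehicle-only wells.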
# [9] = NCI Yeast Anticancer Drug Screen. Data for the CLN2oe strain (AID 163);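 further: 0% = growth of vehicle-only control cultures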; conditions: S. cerevisiae CLN2oe strain, active compounds read high
# Outline: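 Read-out: yeast growth inhibition, expressed relative to vehicle-only controls. The strain bears an engineered cell-cycle alteration.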
# [10] = NCI Yeast Anticancer Drug Screen. Data for the cln2 rad14 strain (AID 165);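 further: 0% = growth equal to vehicle treated cultures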; conditions: S. cerevisiae cln2 rad14 strain, active compounds read high
# Outline: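 cln2 rad14 yeast strain; compound exposure; growth inhibition read vs vehicle controls.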
# [11] = NCI Yeast Anticancer Drug Screen. Data for the bub3 strain (AID 167); conditions: S. cerevisiae bub3 mutant strain, active compounds read high
# Outline: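 Steps: expose the mutant yeast strain to compound; grow alongside vehicle-treated cultures; measure growth; express inhibition against the vehicle cultures.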
# [12] = NCI Yeast Anticancer Drug Screen. Data for the wt2 strain (AID 169);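 further: 0% = growth of vehicle-treated yeast cultures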; conditions: S. cerevisiae wt2 strain growth inhibition, active compounds read high
# Outline: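 Read-out: growth inhibition versus vehicle-treated control cultures after compound exposure of the yeast strain.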
# [13] = NCI Yeast Anticancer Drug Screen. Data for the sgs1 strain (AID 173);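 further: 0% = growth of vehicle-only control cultures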; conditions: S. cerevisiae sgs1 mutant, active compounds read high
# Outline: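 Read-out: yeast growth inhibition relative to vehicle controls, following compound exposure of a strain with a defined DNA repair/cell cycle alteration.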
# [14] = NCI Yeast Anticancer Drug Screen. Data for the mlh1 rad18 strain (AID 175); conditions: S. cerevisiae mlh1 rad18 strain growth inhibition, active compounds read high
# Outline: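 Yeast w/ defined DNA-repair lesions; compound exposure; growth vs vehicle controls → % inhibition.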
# [15] = NCI Yeast Anticancer Drug Screen. Data for the rad18 strain (AID 177); conditions: S. cerevisiae rad18 mutant growth inhibition, active compounds read high
# Outline: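 Readout: growth inhibition vs vehicle controls. Cells: genetically altered yeast strain, DNA repair defect.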
# [16] = at 5.0 µM (retest, dose inferred, filed as 0.5)
# [17] = at 50.0 µM (retest, dose inferred, filed as 5.0)
smiles,measurement,setting,value
C=C(CN(C)C)C(=O)c1cc(C)ccc1C,growth inhibition,[1]; at 1.2 µM,5%
same,growth inhibition,[1]; at 3.7 µM,32%
same,growth inhibition,[1]; at 11.0 µM,85% (active)
same,growth inhibition,[1]; at 33.0 µM,99% (active)
same,growth inhibition,[1]; at 100.0 µM,99% (active)
same,growth inhibition,[2]; at 1.2 µM,8%
same,growth inhibition,[2]; at 3.7 µM,23%
same,growth inhibition,[2]; at 11.0 µM,56%
same,growth inhibition,[2]; at 33.0 µM,98% (active)
same,growth inhibition,[2]; at 100.0 µM,99% (active)
same,growth inhibition,[3]; at 1.2 µM,1%
same,growth inhibition,[3]; at 3.7 µM,9%
same,growth inhibition,[3]; at 11.0 µM,32%
same,growth inhibition,[3]; at 33.0 µM,80% (active)
same,growth inhibition,[3]; at 100.0 µM,98% (active)
same,growth inhibition,[4]; at 1.2 µM,2%
same,growth inhibition,[4]; at 3.7 µM,19%
same,growth inhibition,[4]; at 11.0 µM,80% (active)
same,growth inhibition,[4]; at 33.0 µM,99% (active)
same,growth inhibition,[4]; at 100.0 µM,99% (active)
same,growth inhibition,[5]; at 1.2 µM,4%
same,growth inhibition,[5]; at 3.7 µM,23%
same,growth inhibition,[5]; [16],24%
same,growth inhibition,[5]; at 11.0 µM,83% (active)
same,growth inhibition,[5]; at 33.0 µM,98% (active)
same,growth inhibition,[5]; [17],99% (active)
same,growth inhibition,[5]; at 50.0 µM,99.4% (active)
same,growth inhibition,[5]; at 100.0 µM,99% (active)
same,growth inhibition,[6]; at 1.2 µM,17%
same,growth inhibition,[6]; at 3.7 µM,38%
same,growth inhibition,[6]; [16],5%
same,growth inhibition,[6]; at 11.0 µM,86% (active)
same,growth inhibition,[6]; at 33.0 µM,99% (active)
same,growth inhibition,[6]; [17],99% (active)
same,growth inhibition,[6]; at 50.0 µM,99.4% (active)
same,growth inhibition,[6]; at 100.0 µM,99% (active)
same,growth inhibition,[7]; at 1.2 µM,9%
same,growth inhibition,[7]; at 3.7 µM,21%
same,growth inhibition,[7]; at 11.0 µM,80% (active)
same,growth inhibition,[7]; at 33.0 µM,99% (active)
same,growth inhibition,[7]; at 100.0 µM,99% (active)
same,growth inhibition,[8]; [16],50%
same,growth inhibition,[8]; [17],99% (active)
same,growth inhibition,[8]; at 50.0 µM,99.5% (active)
same,growth inhibition,[9]; at 1.2 µM,10%
same,growth inhibition,[9]; at 3.7 µM,22%
same,growth inhibition,[9]; at 11.0 µM,40%
same,growth inhibition,[9]; at 33.0 µM,98% (active)
same,growth inhibition,[9]; at 100.0 µM,98% (active)
same,growth inhibition,[10]; [16],7%
same,growth inhibition,[10]; [17],99% (active)
same,growth inhibition,[10]; at 50.0 µM,99.2% (active)
same,growth inhibition,[11]; at 1.2 µM,5%
same,growth inhibition,[11]; at 3.7 µM,28%
same,growth inhibition,[11]; [16],61%
same,growth inhibition,[11]; at 11.0 µM,90% (active)
same,growth inhibition,[11]; at 33.0 µM,99% (active)
same,growth inhibition,[11]; [17],99% (active)
same,growth inhibition,[11]; at 50.0 µM,98.8% (active)
same,growth inhibition,[11]; at 100.0 µM,99% (active)
same,growth inhibition,[12]; at 1.2 µM,3%
same,growth inhibition,[12]; at 3.7 µM,16%
same,growth inhibition,[12]; at 11.0 µM,75% (active)
same,growth inhibition,[12]; at 33.0 µM,99% (active)
same,growth inhibition,[12]; at 100.0 µM,99% (active)
same,growth inhibition,[13]; at 1.2 µM,16%
same,growth inhibition,[13]; at 3.7 µM,40%
same,growth inhibition,[13]; at 11.0 µM,86% (active)
same,growth inhibition,[13]; at 33.0 µM,99% (active)
same,growth inhibition,[13]; at 100.0 µM,99% (active)
same,growth inhibition,[14]; [16],61%
same,growth inhibition,[14]; [17],99% (active)
same,growth inhibition,[14]; at 50.0 µM,99.2% (active)
same,growth inhibition,[15]; at 1.2 µM,16%
same,growth inhibition,[15]; at 3.7 µM,37%
same,growth inhibition,[15]; at 11.0 µM,86% (active)
same,growth inhibition,[15]; at 33.0 µM,98% (active)
same,growth inhibition,[15]; at 100.0 µM,99% (active)

# From PubChem BioAssay (NCI)
